Sampled rows, rich in hits. Any-hit rate of the full collection: about 12%.
JMJD2A Tudor = qHTS Assay for Inhibitors of JMJD2A-Tudor Domain | Lysine-specific demethylase 4A (Homo sapiens), O75164 | AlphaScreen JMJD2A-Tudor / H3K4me3 peptide binding | Potency, µM (titrated, usually from 114 µM), actives largely listed as inhibitors | hit rate 4.4% among 390,000; note: nearly all actives have a fitted effect of over 50% in size
HP1b binding inh = HTS for Inhibitors of HP1-beta Chromodomain Interactions with Methylated Histone Tails; AlphaScreen HP1-beta / biotin-H3K9me3 peptide binding; Potency, µM (titrated, usually from 114 µM), usual class: inhibitors; hit rate 0.56% among 390,000; note: nearly all actives have a fitted effect of over 70% in size
Target sequence (P83916 whole entry, looked up): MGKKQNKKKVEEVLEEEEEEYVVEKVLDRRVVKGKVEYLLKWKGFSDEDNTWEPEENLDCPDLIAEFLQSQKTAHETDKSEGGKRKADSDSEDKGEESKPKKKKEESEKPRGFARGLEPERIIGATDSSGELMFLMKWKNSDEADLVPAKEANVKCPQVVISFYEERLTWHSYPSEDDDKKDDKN
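AlphaScreen: HP1-beta (50 nM) preformed 30 min with biotin-H3(1-18)K9me3 peptide (50 nM) in PBS pH 7.4, 0.01% Tween-20. Compound added for 30 min at RT, then streptavidin donor/nickel chelate acceptor beads (10 ug/mL) for 30 min.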
G9a block = qHTS Assay for Inhibitors of Histone Lysine Methyltransferase G9a; Histone-lysine N-methyltransferase EHMT2 (Homo sapiens), Q96KQ7; G9a H3K9 monomethylation, AlphaScreen, 2 h; Potency, µM (top dose mostly 102 µM), actives largely listed as inhibitors; hit rate 8.8% among 350,000; AID 504332, 2011; note: nearly all actives have a fitted effect of over 75% in size
Target sequence (Q96KQ7 913-1193 limits assumed): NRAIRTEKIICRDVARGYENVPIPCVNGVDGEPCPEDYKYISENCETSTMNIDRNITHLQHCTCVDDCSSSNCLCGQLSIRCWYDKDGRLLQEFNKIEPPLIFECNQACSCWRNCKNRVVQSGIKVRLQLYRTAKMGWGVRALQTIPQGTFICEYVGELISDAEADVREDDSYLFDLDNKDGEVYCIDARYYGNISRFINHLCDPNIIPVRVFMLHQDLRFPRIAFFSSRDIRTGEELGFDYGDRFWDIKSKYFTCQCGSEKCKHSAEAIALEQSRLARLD
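Step 1: enzyme (final 20 nM) with compound, 15 min RT. Step 2: substrate peptide 500 nM and SAM 20 uM, 2 h RT. Step 3: anti-H3K9me1 antibody and AlphaScreen beads, 10 min, then plate read.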
BAZ2B block = qHTS Assay for Inhibitors of BAZ2B; hit rate 4.4% among 360,000; Potency, µM (series often up to 114 µM), usual class: inhibitors; AlphaScreen BAZ2B-H3K14Ac peptide displacement; Bromodomain adjacent to zinc finger domain protein 2B (Homo sapiens), Q9UIF8; note: nearly all actives have a fitted effect of over 60% in size
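AlphaScreen luminescence quantifies BAZ2B engagement of H3K14Ac peptide; the protein and biotinylated peptide are both at 50 nM final, buffer PBS pH 7.4 with 0.01% Tween-20, all steps at room temperature.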
Sfp PPTase inh = qHTS Assay for Inhibitors of Bacillus subtilis Sfp phosphopantetheinyl transferase (PPTase) | 4'-phosphopantetheinyl transferase ffp (Bacillus subtilis), Q9F4F7 | Biochemical Sfp PPTase activity, qHTS | Potency, µM, hits mostly inhibitors | hit rate 3.5% among 310,000 | AID 1490, 2009;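 note: the enzyme is Sfp with the accession as filed and its product quenches rhodamine fluorescence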
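Fluorescence-quenching assay: 15 nM Sfp-PPTase preincubated 15 min at room temperature with compound, then 5 uM rhodamine-CoA and 12.5 uM BHQ-2-labelled YbbR peptide added. Fluorescence (ex 525/em 598 nm) read at start and after 30 min; difference gives rate.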
Each line names hits and unclear results; the compound was inactive in the other large screens; ! = not confirmed by another sample. Calls come from the whole dose curve; as a rule, active = well fitted curve in the direction sought with a large enough effect; inconclusive = small, poorly fitted or top-dose-only effect, or another doubt; inactive = no such curve, though single readings can be large; an effect the other way counts as inactive or inconclusive.

CCOC(=O)c1ccccc1C(=O)OCC	none (no result: BAZ2B block)
COCCCn1c(N)c(C(=O)NCc2ccco2)c2nc3ccccc3nc21	Sfp PPTase inh 22.4µM (no result: G9a block)
N#Cc1cc2c(nc1SCC(=O)Nc1cc(Cl)cc(Cl)c1)C1CCN2CC1	none
CCN(CC)P(=O)(Nc1ccc(Br)cc1)c1c(C)nn(CCC#N)c1NC(=O)c1ccc(Cl)cc1 (centres undefined)	none
Cn1cc2c([N+](=O)[O-])cc([N+](=O)[O-])cc2n1	G9a block 79.4µM, BAZ2B block inconclusive (no result: JMJD2A Tudor, HP1b binding inh)
CC12CCC(=O)C=C1CCC1C2CCC2(C)C(O)CCC12 (centres undefined)	none
CCOc1ccc(CNCCc2ccc3c(c2)OCO3)cc1	none
Fc1ccc(CNCCc2ccc3c(c2)OCO3)cc1	JMJD2A Tudor 56.2µM, G9a block 50.1µM, BAZ2B block inconclusive
CCOCC(=O)NC1CCSC1=O (centres undefined)	none
Cc1ccc(CNC(=O)c2ccc(CSc3nc4ccncc4n3Cc3ccc(C)cc3)cc2)cc1	none (no result: Sfp PPTase inh)
COc1ccc(OCC(=O)N2CCN(C3CCC(c4ccccc4)CC3)CC2)cc1 (centres undefined)	JMJD2A Tudor 20µM, HP1b binding inh inconclusive, G9a block inconclusive, BAZ2B block 50µM
COc1cc2c(cc1OC)-c1c(OC)c(OC)cc3c1[C@H](C2)[N+](C)(C)CC3	JMJD2A Tudor inconclusive, G9a block 14.1µM
Nc1c(C(=O)NCCN2CCOCC2)c2nc3ccccc3nc2n1Cc1ccco1	none
CC(C)Oc1cccnc1N(C)C1CCN(Cc2ccccc2)CC1	G9a block inconclusive (no result: BAZ2B block, Sfp PPTase inh)
Cc1ccc(CNC(=O)C2CCN(S(=O)(=O)c3c(C)noc3C)CC2)cc1	none
O=C1NC(=O)N(C2CCCCC2)C(=O)C1C1c2ccccc2C(=O)N1Cc1ccccc1 (centres undefined)	G9a block 56µM
Nc1c2c(nc3sc4c(c13)CCCCC4)CCCC2	G9a block inconclusive
CCCCCCOc1ccc(CN2CCN(C)CC2)cc1	JMJD2A Tudor inconclusive, G9a block inconclusive
O=C(COc1ccccc1)N1CCN(C2CCCC2)CC1	JMJD2A Tudor 7.9µM, G9a block 10µM
NC(=O)c1ccc(NC(=O)c2cccn(Cc3ccccc3)c2=O)cc1	none (no result: Sfp PPTase inh)
Cc1ccc2cccc(OC(=O)N(C)c3ccccc3)c2n1	none
Cc1nc2ccccc2c(=O)n1-c1cc([N+](=O)[O-])cc([N+](=O)[O-])c1	none
CCOc1ccccc1CN1CCN(S(=O)(=O)CC)CC1	JMJD2A Tudor 5.6µM, HP1b binding inh inconclusive, G9a block 13µM, BAZ2B block 50µM
COCCNC(=O)c1c(NC(=O)c2ccco2)n(Cc2ccccc2)c2nc3ccccc3nc12	G9a block inconclusive, Sfp PPTase inh 22.4µM
COc1ccccc1CN1CCN(Cc2ccc(Cl)cc2)CC1	JMJD2A Tudor 40µM, HP1b binding inh inconclusive, G9a block 3.5µM, BAZ2B block 18µM, Sfp PPTase inh 79µM
COc1ccc(NC(=O)c2cc([N+](=O)[O-])ccc2N2CCNCC2)cc1	none
CCC[C@H](N[C@@H](CCC)[C@H](O)c1ccccc1)[C@H](O)c1ccccc1	none (no result: G9a block, BAZ2B block, Sfp PPTase inh)
CN1CCc2nc3sc(C(=O)NC4CC4)c(N)c3cc2C1	JMJD2A Tudor inconclusive, G9a block 8.9µM, BAZ2B block inconclusive, Sfp PPTase inh 32µM
COc1ccc(-c2nc(CSCC(=O)N3CCN(c4ccc(F)cc4)CC3)c(C)o2)cc1	JMJD2A Tudor 50.1µM (no result: Sfp PPTase inh)
FC(F)(F)c1ccccc1CN1CCN(Cc2ccccc2)CC1	JMJD2A Tudor 4µM, HP1b binding inh inconclusive, G9a block 3.2µM, BAZ2B block 50µM, Sfp PPTase inh inconclusive
O=c1[nH]c(=S)[nH]c(O)c1N=Nc1cc(S(=O)(=O)Nc2ccc(Cl)cc2)ccc1Cl	JMJD2A Tudor 35.5µM, HP1b binding inh 39.8µM, G9a block inconclusive, BAZ2B block 35.5µM (no result: Sfp PPTase inh)
COc1ccc(CN2CCN(c3ccccc3)CC2)c(C)c1C	JMJD2A Tudor 4µM, HP1b binding inh inconclusive, G9a block 11µM, BAZ2B block 50µM, Sfp PPTase inh inconclusive
CCc1ccc(CN2CCN(Cc3ccc(SC)cc3)CC2)cc1	JMJD2A Tudor inconclusive, HP1b binding inh inconclusive, G9a block 3.5µM, BAZ2B block 40µM, Sfp PPTase inh inconclusive
CCOc1ccccc1N1CCN(Cc2cccc(OC)c2OC)CC1	JMJD2A Tudor 1.8µM, HP1b binding inh inconclusive, G9a block inconclusive, BAZ2B block inconclusive
O=C(c1ccccc1F)c1cn(CC(=O)N2CCOCC2)c2ccccc12	JMJD2A Tudor inconclusive
CN1CCN(CC#CCOc2ccc(Cl)cc2)CC1	JMJD2A Tudor 7.94µM, HP1b binding inh inconclusive, G9a block 11.2µM, BAZ2B block 39.8µM, Sfp PPTase inh inconclusive
O=C1/C(=C/c2ccncc2)N2CCC1CC2	none
COc1ccccc1N1CCN(Cc2ccc(F)cc2)CC1	none
O=C(CC1NCCC[C@H]1O)Cn1cnc2cc(Br)c(Cl)cc2c1=O (some centres undefined)	Sfp PPTase inh inconclusive (no result: JMJD2A Tudor, HP1b binding inh, BAZ2B block)
COc1ccc2c(c1)[C@@]13CCC=C[C@H]1[C@@H](C2)NCC3	none (no result: Sfp PPTase inh)
CNS(=O)(=O)c1ccc(-c2ccc(C=C3C(=O)NC(=O)NC3=O)o2)cc1	G9a block 8.9µM, BAZ2B block inconclusive, Sfp PPTase inh 35µM
N#CC(C(=O)C12CC3CC(CC(C3)C1)C2)c1nc2ccccc2[nH]1 (centres undefined)	none
O=C(N/N=C/C1C(=O)NC(=S)N(c2ccccc2)C1=O)c1cc(Br)c(O)c(Br)c1 (centres undefined)	JMJD2A Tudor 10µM, G9a block 44.7µM
O=c1c2ccccc2nc(/C=C/c2cccnc2)n1Cc1ccccc1	JMJD2A Tudor 22µM, HP1b binding inh inconclusive, BAZ2B block 10µM, Sfp PPTase inh 32µM (no result: G9a block)
COc1ccccc1N1CCN(Cc2ccc(Cl)cc2Cl)CC1	JMJD2A Tudor 22µM, HP1b binding inh inconclusive, G9a block 22µM, BAZ2B block inconclusive, Sfp PPTase inh inconclusive
COCCCNC(=O)c1c(NC(=O)c2ccccc2Cl)n(Cc2ccccc2)c2nc3ccccc3nc12	none
COc1cccc(CN2CCNCC2)c1OC	BAZ2B block inconclusive
Cc1cc(O)c(CN2CCN(c3ccccc3)CC2)cc1C	none
NC(=O)c1sc2nc3c(c(-c4cccs4)c2c1N)CCCC3	G9a block 22µM (no result: JMJD2A Tudor, HP1b binding inh)
CCN1CCN(Cc2ccc(C)cc2)CC1	G9a block inconclusive
CN1CCc2nc(N)c(C#N)c(-c3ccccc3)c2C1	none
CC(O)C(C)OC(=O)[C@@H]1C[C@@H]2c3cccc4c3c(cn4C(C)C)C[C@H]2N(C)C1 (some centres undefined)	G9a block 44.7µM!, Sfp PPTase inh inconclusive (no result: JMJD2A Tudor, HP1b binding inh, BAZ2B block)
CN1CCc2nc3sc(C#N)c(N)c3c(-c3cccs3)c2C1	G9a block inconclusive, BAZ2B block inconclusive, Sfp PPTase inh 50µM
